# Measured values as given in PMC11062922 (Nature Chemical Biology, 2023).
# Read-outs that look alike come from different tables or passages of the source.
# Assays:
# Parameters in all cases: species or system human, MV4-11 + K-562 + COLO205 + SK-N-BE2 + OVCAR-8
# NNT = settings: read-out: apparent Kd, n = 1
# NQO2 = settings: read-out: apparent Kd, n = 1
# MERTK = settings: read-out: apparent Kd; compound concentrations:100 nM and 1000 nM (sheet 'Samples'); n = 1
# NUAK2 = settings: read-out: apparent Kd; compound concentrations:100 nM and 1000 nM (sheet 'Samples'); n = 1
# PIK3CG = settings: read-out: apparent Kd, n = 1
# MDN1 = settings: read-out: apparent Kd; compound concentrations: 100 nM and 1000 nM (sheet 'Samples'), CATDS: 0.24349694063925101; n = 1
# PIK3C3 = settings: read-out: apparent Kd; compound concentrations: 100 nM and 1000 nM (sheet 'Samples'), CATDS: 0.27915457125427801; n = 1
# RIOK2 = settings: read-out: apparent Kd, compound concentrations: 100 nM and 1000 nM (sheet 'Samples'), n = 1
# TGFBR1 = settings: read-out: apparent Kd; compound concentrations: 100 nM and 1000 nM (sheet 'Samples'), CATDS: 0.25129467412206702; n = 1
# MTOR = settings: read-out: apparent Kd; compound concentrations: 100 nM and 1000 nM (sheet 'Samples'), CATDS: 7.1154294212896999E-2; n = 1
# PDGFRB = settings: read-out: apparent Kd; compound concentrations: 100 nM and 1000 nM (sheet 'Samples'), CATDS: 5.6462124359458001E-2; n = 1
# PI4KA = settings: read-out: apparent Kd; compound concentrations: 100 nM and 1000 nM (sheet 'Samples'), CATDS: 9.2469758478665204E-2; n = 1
# PI4KB = settings: read-out: apparent Kd; compound concentrations: 100 nM and 1000 nM (sheet 'Samples'), CATDS: 6.1584731713773599E-2; n = 1
# PIK3C2A = settings: read-out: apparent Kd; compound concentrations: 100 nM and 1000 nM (sheet 'Samples'), CATDS: 5.5656712709310899E-2; n = 1
# PIK3C2B = settings: read-out: apparent Kd; compound concentrations: 100 nM and 1000 nM (sheet 'Samples'), CATDS: 0.103549921719069; n = 1
# PIK3CA = settings: read-out: apparent Kd; compound concentrations: 100 nM and 1000 nM (sheet 'Samples'), CATDS: 0.27321348763970998; n = 1
# PIK3CB = settings: read-out: apparent Kd; compound concentrations: 100 nM and 1000 nM (sheet 'Samples'), CATDS: 0.12993654601332599; n = 1
# PIK3CD = settings: read-out: apparent Kd; compound concentrations: 100 nM and 1000 nM (sheet 'Samples'), CATDS: 0.40484446782600397; n = 1
# PRKDC = settings: read-out: apparent Kd; compound concentrations: 100 nM and 1000 nM (sheet 'Samples'), CATDS: 5.8127762202415202E-2; n = 1
# MTHFD1 = settings: read-out: apparent Kd, n = 1
# OPA1 = settings: read-out: apparent Kd; compound concentrations:100 nM and 1000 nM (sheet 'Samples'); n = 1
# PRKD1 = settings: read-out: apparent Kd; compound concentrations:100 nM and 1000 nM (sheet 'Samples'); n = 1
# NEK9 = settings: read-out: apparent Kd; compound concentrations: 100 nM and 1000 nM (sheet 'Samples'), CATDS: 1; n = 1
# TNK1 = settings: read-out: apparent Kd; compound concentrations: 100 nM and 1000 nM (sheet 'Samples'), CATDS: 0.618875790720404; n = 1
# MAPK9 = settings: read-out: apparent Kd; compound concentrations: 100 nM and 1000 nM (sheet 'Samples'), CATDS: 1; n = 1
# MAPK14 = settings: read-out: apparent Kd; compound concentrations: 100 nM and 1000 nM (sheet 'Samples'), CATDS: 0.69333991182184596; n = 1
# MAPKAPK2 = settings: read-out: apparent Kd; compound concentrations: 100 nM and 1000 nM (sheet 'Samples'), CATDS: 0.39097535171865; n = 1
# NLK = settings: read-out: apparent Kd; compound concentrations: 100 nM and 1000 nM (sheet 'Samples'), CATDS: 0.25956792289458103; n = 1
# RIPK2 = settings: read-out: apparent Kd; compound concentrations: 100 nM and 1000 nM (sheet 'Samples'), CATDS: 0.78129176750212304; n = 1
# RIPK3 = settings: read-out: apparent Kd; compound concentrations: 100 nM and 1000 nM (sheet 'Samples'), CATDS: 0.12404115210191501; n = 1
# STK16 = settings: read-out: apparent Kd; compound concentrations: 100 nM and 1000 nM (sheet 'Samples'), CATDS: 0.11776221232306; n = 1
# TESK2 = settings: read-out: apparent Kd; compound concentrations: 100 nM and 1000 nM (sheet 'Samples'), CATDS: 0.123939134013601; n = 1
# TGFBR2 = settings: read-out: apparent Kd; compound concentrations: 100 nM and 1000 nM (sheet 'Samples'), CATDS: 0.16011510960484199; n = 1
# PBK = settings: read-out: apparent Kd; compound concentrations:100 nM and 1000 nM (sheet 'Samples'); n = 1
# [1] = compound concentrations:100 nM and 1000 nM (sheet 'Samples')
smiles,measurement,setting,value
CS(=O)(=O)CCNCc1nc(-c2ccc3ncnc(Nc4ccc(OCc5ccccc5)c(Cl)c4)c3c2)cs1.CS(=O)(=O)CCNCc1nc(-c2ccc3ncnc(Nc4ccc(OCc5ccccc5)c(Cl)c4)c3c2)cs1.Cl.Cl [GW582764A],potency estimated from few doses,NNT; [1],2.02 µM
same,potency estimated from few doses,NQO2; [1],1.88 µM
CC(=O)N[C@@H](Cc1ccc(OP(=O)(O)O)cc1)C(=O)N[C@H]1CCC(=O)N2CCC[C@@H](C(=O)NC3CCc4ccccc43)N2C1=O (stereo partly drawn) [RO0324438-000],potency estimated from few doses,MERTK,1.22 µM
COc1ccc(NC(=O)c2ccc(-c3cc(-c4nnc(C)o4)ccc3C)cc2)cc1 [GW595885X],potency estimated from few doses,NUAK2,1.23 µM
same,potency estimated from few doses,PIK3CG; [1],1.41 µM
Nc1nc(-c2nccs2)c(-c2ccnc3ccccc23)s1 [GW693542X],potency estimated from few doses,MDN1,1.86 µM
same,potency estimated from few doses,PIK3C3,1.43 µM
same,potency estimated from few doses,RIOK2; CATDS: 0.23086501182720201,2.09 µM
same,potency estimated from few doses,TGFBR1,1.75 µM
COc1cccc(-n2nc(C)c3c(N/N=C(\C)c4ccncc4)ncnc32)c1 [GW809885X],potency estimated from few doses,"NNT; compound concentrations: 100 nM and 1000 nM (sheet 'Samples'), CATDS: 0.46713303896147801",1.6 µM
same,potency estimated from few doses,RIOK2; CATDS: 0.53784196223168101,1.2 µM
COc1ccc(-c2cc3c(C)nc(N)nc3n([C@H]3CC[C@H](O)CC3)c2=O)cn1 [PFE-PKIS_40],potency estimated from few doses,MTOR,0.382 µM
same,potency estimated from few doses,PDGFRB,1.55 µM
same,potency estimated from few doses,PI4KA,0.0965 µM
same,potency estimated from few doses,PI4KB,0.875 µM
same,potency estimated from few doses,PIK3C2A,1.72 µM
same,potency estimated from few doses,PIK3C2B,0.0557 µM
same,potency estimated from few doses,PIK3CA,0.00169 µM
same,potency estimated from few doses,PIK3CB,0.0197 µM
same,potency estimated from few doses,PIK3CD,0.000817 µM
same,potency estimated from few doses,"PIK3CG; compound concentrations: 100 nM and 1000 nM (sheet 'Samples'), CATDS: 0.28339263062776299",0.00157 µM
same,potency estimated from few doses,PRKDC,1.26 µM
COc1c(C(N)=O)cc(-c2ccc(Cl)cc2)cc1-c1ccc(S(N)(=O)=O)cc1 [GSK711701A],potency estimated from few doses,"NQO2; compound concentrations: 100 nM and 1000 nM (sheet 'Samples'), CATDS: 1",1.49 µM
CCNC(=O)[C@@H]1CCCN2C(=O)CC[C@H](NC(=O)[C@H](Cc3ccc(OP(=O)(O)O)cc3)NC(C)=O)C(=O)N12 [RO0325851-000],potency estimated from few doses,MTHFD1; [1],1.84 µM
FC(F)(F)c1ccc(-c2nn3ncccc3c2-c2ccnc(Nc3cccc(C(F)(F)F)c3)n2)cc1 [GW828205X],potency estimated from few doses,OPA1,1.63 µM
same,potency estimated from few doses,PRKD1,1.82 µM
COc1cc(Nc2ncc3c(C)nc(-c4cccc(Oc5ccccc5)c4)n3n2)cc(OC)c1OC [GW861893X],potency estimated from few doses,NEK9,0.584 µM
Cc1cc(NCC(c2ccccc2)c2ccccc2)nc(NCc2ccc(C(F)(F)F)cc2)n1 [GW497681X],potency estimated from few doses,"MTHFD1; compound concentrations: 100 nM and 1000 nM (sheet 'Samples'), CATDS: 0.41943372694081998",2.04 µM
same,potency estimated from few doses,TNK1,0.909 µM
COC(=O)c1c(-c2ccccc2)c2cc(Br)ccc2c(=O)n1Cc1ccc(S(C)(=O)=O)cc1 [TPKI-100],potency estimated from few doses,MAPK9,1.46 µM
O=c1[nH]c2cc(Nc3ccc(F)cc3F)ccc2n1CC1CCCCC1 [BI00601000],potency estimated from few doses,MAPK14,0.0276 µM
same,potency estimated from few doses,MAPKAPK2,0.0972 µM
Cc1cc(-c2cnc(N)c3c(-c4ccc5scnc5c4)csc23)n(C)n1 [GSK843],potency estimated from few doses,NLK,0.168 µM
same,potency estimated from few doses,RIPK2,0.0156 µM
same,potency estimated from few doses,RIPK3,1.43 µM
same,potency estimated from few doses,STK16,1.75 µM
same,potency estimated from few doses,TESK2,1.43 µM
same,potency estimated from few doses,TGFBR2,0.616 µM
Cn1ncc2cc(-c3cnc(N)c(Cl)c3N3CCC4(CCNC4=O)CC3)ccc21 [CCT251921],potency estimated from few doses,PBK,1.57 µM
CS(=O)(=O)CCNCc1nc(-c2ccc3ncnc(Nc4ccc(F)c(Cl)c4)c3c2)cs1.Cl [GW461104A],potency estimated from few doses,MERTK,1.19 µM
same,potency estimated from few doses,NNT; [1],1.74 µM
Fc1cccc(COc2ccc(Nc3ncnc4sc(-c5cccs5)cc34)cc2Cl)c1 [GW684626B],potency estimated from few doses,NNT; [1],1.21 µM
